According to PubChem BioAssay AID651599 (National Center for Advancing Translational Sciences (NCATS), 2012):
Results filed as inconclusive are left out. Calls of active or inactive are those of the source. Calls come from the whole dose curve; as a rule, active = well fitted inhibition curve with a large enough effect; inconclusive = small, poorly fitted or top-dose-only effect; inactive = no such curve, though single readings can be large or run the other way.

biological target: Tumor susceptibility gene 101 protein (Homo sapiens) (UniProt Q99816); assay: qHTS Assay for Iinhibitors of HIV-1 Budding by Blocking the Interaction of PTAP/TSG101: Hit Validation in TR assay; settings: Tsg101 binding domain + Texas Red-labeled PTAP peptide, fluorescence polarization, 20 min; series mostly up to 57.5 µM
Source text: Stages of the HIV-1 replication cycle, specifically virus assembly and release, provide underexploited targets for the development of novel antiviral inhibitors. The late stages of HIV-1 replication are mediated by the Gag precursor protein, Pr55Gag. Expression of Pr55Gag is both necessary and sufficient for the production of virus-like particles from Gag-expressing cells. The Gag protein hijacks key host proteins involved in endocytic machinery of the host cell to promote endosomal processing and viral budding. The budding process requires a direct interaction between a […] (PTAP) motif in the p6 domain of Gag and the cellular endosomal sorting protein known as Tsg101. In this way, the Gag PTAP motif promotes the host cells to recruit viral particles to the plasma membrane where the new viral particles are released, effectively turning the host cells into viral factories. A fluorescence anisotropy assay has been developed to quantitatively measure the PTAP-Tsg101 interaction which can be used to screen for inhibitors of this interaction.
This hit validation assay is similar to the primary assay but uses the Texas Red label instead of FITC.
NIH Molecular Libraries Probe Production Network [MLPCN]
NIH Chemical Genomics Center [NCGC]
PI Name: Dr. Eric Freed, NCI
Two uL of the Tsg101 binding domain in buffer (10 mM HEPES pH 7.5; 0.15 M NaCl, 0.01% Tween 20; 3 mM EDTA;0.1 mM TCEP) was dispensed into Greiner black MB 1536-well plates (final concentration 10 uM). Then, 23 nL of compounds or DMSO were delivered to each well using a pin tool. Finally, 2 uL of a TR-labeled peptide containing the PTAP motif (1) in the same buffer was dispensed (50 nM final concentration) and the binding was allowed to proceed for 20 min. at r.t. Fluorescent polarization was determined using TR excitation and polarized emission filters on a Perkin Elmer Viewlux.
Keywords: Tsg101, PTAP, Gag, HIV, fluorescent polarization, MLSMR, MLPCN, NIH Roadmap, qHTS, NCGC

Tumor susceptibility gene 101 protein (Homo sapiens), sequence (Q99816 whole entry, looked up, the tested form may be a part): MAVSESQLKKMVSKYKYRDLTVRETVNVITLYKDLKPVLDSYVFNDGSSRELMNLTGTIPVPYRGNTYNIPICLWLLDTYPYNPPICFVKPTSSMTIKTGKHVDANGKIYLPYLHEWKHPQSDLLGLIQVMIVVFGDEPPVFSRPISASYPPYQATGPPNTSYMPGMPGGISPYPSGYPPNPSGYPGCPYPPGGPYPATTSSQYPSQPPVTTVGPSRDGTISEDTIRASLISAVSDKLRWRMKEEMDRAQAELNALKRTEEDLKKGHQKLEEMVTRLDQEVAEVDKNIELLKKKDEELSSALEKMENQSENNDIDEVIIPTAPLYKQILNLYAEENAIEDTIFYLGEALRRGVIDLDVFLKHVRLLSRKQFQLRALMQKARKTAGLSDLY

Potency, inactive:
COc1ccccc1NC(=O)c1sc2nc(Cc3ccccc3)cc(C(F)(F)F)c2c1N, O=[N+]([O-])c1ccc(Sc2cccc[n+]2[O-])c2nonc12, O=C(OCCN1C(=O)c2cccc3c(N4CCOCC4)ccc(c23)C1=O)c1ccc(Cl)cc1, CCOc1ccc(-c2nn(-c3ccccc3)cc2/C=C2\SC(=S)N(C3CCS(=O)(=O)C3)C2=O)cc1 (stereo not given), O=C1CCNc2ccc(-c3ccccc3)cc21, O=C(NCc1cc(C(F)(F)F)ccc1Cl)c1cccc2c1C(=O)c1ccc(N3CCC(Cc4ccccc4)CC3)cc1S2(=O)=O, O=C(OCCN1C(=O)c2cccc3c(N4CCOCC4)ccc(c23)C1=O)c1cccc(Cl)c1, Cc1cc(-c2cccs2)c2c(N)c(C(=O)c3ccc4c(c3)OCO4)sc2n1, Cn1c2ccc(F)cc2c2nc3ccccc3nc21, CCSC1=NSC2=NC(=O)/C(=C\c3coc4ccccc4c3=O)C(=N)N12, Cn1cc(/C=C2\SC(=S)N(NC(=O)c3ccccc3Cl)C2=O)c2ccccc21, N#C/C(=C\c1ccccn1)c1nc2ccccc2s1, CCOc1ccc2nc3cc(NCc4ccc(OC)cc4)ccc3c(N)c2c1, O=C(c1ccccc1)c1ccc(O)cc1O, O=C(O)c1ccccc1-c1ccc(/C=C/c2cc(C(F)(F)F)[nH]c(=O)n2)o1, CC(C)c1cc(=O)oc2c3c4c(cc12)CCCN4CCC3, COc1ccccc1Nc1nc2ccc(C)cc2cc1C#N, CCN1CCN(Cc2ccc(NC(=O)Nc3ccccc3OC)cc2)CC1, CCOc1cc(/C=C(\C#N)c2nc(-c3cccs3)c(NC(C)=O)s2)ccc1O, CCN1CC=C2C(C#N)=C(N)C(C#N)(C#N)[C@H](c3cccc(OC)c3OC)[C@H]2C1, CC(C)(C)OC(=O)NC(Cc1ccccc1)C(=O)N1CCC(C(=O)NCC(=O)Nc2ccc(F)cc2)CC1 (stereo not given), CCOc1ccc(S(=O)(=O)N2CCc3cc(OC)c(OC)cc3C2)cc1, Oc1ccc2nnc3c(Br)cnn3c2c1, Oc1oc(-c2ccccc2)nc1C=Nc1cccc2ccccc12, CC(C)(C)c1cc[n+](-c2[nH]c(=O)sc2/C=N/NC(=O)c2ccccc2[O-])cc1, Cc1cc(/C=C2\SC(=S)NC2=O)c(C)n1-c1ccccc1, COCCCNC(=O)c1ccc2c3c(onc13)-c1ccccc1C2=O, CC1=CC(=C(C#N)c2nc3ccccc3s2)C=C(C)N1Cc1ccco1, CN1CCC2(CC1)C1CN(C)CC=C1C(C#N)=C(N)C2(C#N)C#N (stereo not given), CN1CCc2c(sc3c2C(=O)NC(c2ccco2)N3)C1 (stereo not given), CSCC(C)N1CCC(n2nccc2NC(=O)CCCc2ccccc2)CC1 (stereo not given), O=C(NC1CCCCC1)c1cccc2c1C(=O)c1ccc(N3CCC(Cc4ccccc4)CC3)cc1S2(=O)=O, COc1ccc(Nc2nc(-c3cccnc3)nc3ccccc23)cn1, Cc1cc(Br)ccc1NC(=O)c1sc2nc3n(c(=O)c2c1C)CCCC3, COC(=O)C[n+]1cccc2ccccc21, CC(OC(=O)c1c2c(nc3ccccc13)/C(=C\c1ccc3c(c1)OCO3)CCC2)C(=O)Nc1ccc(S(N)(=O)=O)cc1 (stereo not given), COc1ccc(C2=CC(c3ccco3)n3ncnc3N2)cc1 (stereo not given), CC[C@@]1(C(=O)OC)N[C@H](CN(C)C(=O)c2ccc(C)cc2)[C@@H]2C(=O)N(Cc3ccccc3)C(=O)[C@@H]21, N#Cc1ccsc1NC(=O)CSc1nncs1, C=C1CCN(c2ccc(C(=O)O)cc2[N+](=O)[O-])CC1
